Tau fluor cs: counter-screen for tau fibril formation inhibitors; AID 1463; Potency, µM (top dose mostly 57.7 µM), for the others: top-dose activity change, negative = decrease; actives 0.93% (n = 280,000); tau K18 P301L Alexa594 fluorescence, heparin fibrillization; note: potency is the fitted concentration of half-maximal effect; nearly all actives have a fitted effect of over 55% in size
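Human tau K18 P301L (15 uM unlabeled, 0.24 uM Alexa 594-labeled) in 100 mM sodium acetate pH 7 with 20 uM heparin, 6 hr at 37 C. ThT 30 uM added, 1 hr ambient; Alexa 594 FP and total fluorescence read at 555/632 nm.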
FBPA coupling cs: inhibits coupling enzyme system, counter-screen for aldolase hits; AID 2472; activity change, negative = inhibition, % at 58.2 µM, hits read low; coupling enzyme system counterscreen, AmpLite Red fluorescence; actives 0.67% (n = 290,000); in the data active = activity change below about -30%
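Coupling enzymes only (glyceraldehyde-3-phosphate) + compound, at 57.5 uM final, 10 min RT; add substrate/coupling/AmpLite Red mix, 20 min RT; fluorescence ex 525/em 598 nm. Actives flag coupling-system interference.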
Tau fibril ThT: inhibitors of human tau fibril formation, thioflavin T binding | AID 1460 | actives 2.1% (n = 270,000) | Potency, µM (series often up to 57.4 µM), without a hit: at the top dose activity, negative = inhibition, actives largely listed as inhibitors | P10636 | recombinant tau K18 P301L, heparin-induced fibrillization, ThT fluorescence; note: potency is the fitted concentration of half-maximal effect; nearly all actives have a fitted effect of over 55% in size
Target sequence (P10636 561-689 P618L limits assumed): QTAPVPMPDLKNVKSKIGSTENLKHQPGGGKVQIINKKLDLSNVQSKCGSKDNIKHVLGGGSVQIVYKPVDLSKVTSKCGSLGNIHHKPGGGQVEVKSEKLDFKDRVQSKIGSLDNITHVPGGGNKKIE
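Fibril formation assay: tau K18 P301L at 15 uM with trace Alexa 594 label, heparin inducer 20 uM, pH 7 sodium acetate buffer, 37 C for 6 hr; endpoint ThT signal.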
Tau FP inhib: inhibitors of human tau fibril formation | P10636 | K18 P301L tau heparin fibrillization, Alexa594 FP, 6 h | Potency, µM (top dose mostly 57.7 µM), without a hit: top-dose activity, negative = inhibition, hits mostly inhibitors | actives 0.39% (n = 280,000) | AID 1468; note: potency is the fitted concentration of half-maximal effect; nearly all actives have a fitted effect of over 55% in size
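K18 P301L tau (15 uM unlabeled/0.24 uM Alexa 594-labeled, final) + compound + heparin 20 uM final; 100 mM NaOAc pH 7; 6 hr 37 C; ThT 30 uM final added, 1 hr RT; FP ex 555/em 632 nm.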
Sfp PPTase inh: Sfp phosphopantetheinyl transferase inhibition | Biochemical Sfp PPTase activity, qHTS | Potency, µM, for inactives: largest response in the series, negative = inhibition, most hits filed as inhibitors | actives 3.5% (n = 310,000) | AID 1490;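 note: the enzyme is Sfp with the accession as filed and its product quenches rhodamine fluorescence; potency is the fitted concentration of half-maximal effect; 0% = enzyme reaction without inhibitor and -100% = no enzyme wells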
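After 15 min at room temperature with compound, 15 nM Sfp received 5 uM rhodamine-CoA plus 12.5 uM BHQ-2-ybbR (50 mM Hepes pH 7.6, 10 mM MgCl2). Rate came from the fluorescence difference over 30 min, ex 525/em 598 nm.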
Sfp PPTase conf: confirmation of Bacillus subtilis Sfp PPTase inhibitors; Sfp PPTase enzymatic assay, qHTS titration; shares compounds with Sfp PPTase inh; Potency, µM (titrated, usually from 114 µM), for the others: at the top dose activity change, negative = inhibition, actives largely listed as inhibitors; actives 79% (n = 380);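 note: potency is the fitted concentration of half-maximal effect; plate controls were uninhibited Sfp reaction for no effect and no enzyme control for full effect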
Target sequence (Q9F4F7 whole entry, looked up): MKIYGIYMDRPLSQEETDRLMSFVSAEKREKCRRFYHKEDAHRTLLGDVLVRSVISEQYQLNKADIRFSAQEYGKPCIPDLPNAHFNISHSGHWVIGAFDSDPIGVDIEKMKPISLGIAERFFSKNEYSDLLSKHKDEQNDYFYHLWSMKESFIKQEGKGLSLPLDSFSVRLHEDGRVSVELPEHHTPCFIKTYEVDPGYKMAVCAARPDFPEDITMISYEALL
Sfp gel assay: Inhibits B. subtilis Sfp phosphopantetheinylation; shares compounds with Sfp PPTase inh; purified Sfp, gel-based phosphopantetheinylation read-out; Potency, µM, actives largely listed as inhibitors; actives 20% (n = 210); AID 2707;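 active = potency below 100 µM; inconclusive = dose-dependent response but potency above 100 µM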;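 note: band intensities scaled against SCH202676 control wells before curve fitting; potency is an IC50 for inhibitors of Sfp transfer activity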
* hit, by the source's call; i = inactive; ? = inconclusive; . = no result shown; ! = a repeat was not active; [ ] = remark or other dose. An excerpt weighted towards active compounds, which were near 5.2% of everything screened. Unless noted, calls come from the whole dose curve; as a rule, active = well fitted curve in the direction sought with a large enough effect; inconclusive = small, poorly fitted or top-dose-only effect, or another doubt; inactive = no such curve, though single readings can be large; an effect the other way counts as inactive or inconclusive. Unless noted, % is set by controls: 0 for no effect and ±100 for the full control effect.

SMILES	Tau fluor cs	FBPA coupling cs	Tau fibril ThT	Tau FP inhib	Sfp PPTase inh	Sfp PPTase conf	others
Cc1oc(C)c2c(=O)cc(-c3ccc4c(c3)OCO4)cc(OC(=O)c3ccccc3Br)c12	-23%	.	?	-6%	.	.
O=C(N/N=C/c1ccc(N2CCCCC2)o1)C(O)(c1ccccc1)c1ccccc1	-24%	-7	?	?	8.9µM*	37µM*
Cc1cc(Nc2cccc(Cl)c2)nc(NCc2ccccc2)n1	?	-6	?	?	16µM*	59µM*	Sfp gel assay=?
O[C@@H]1CCN2Cc3ccccc3N=C12	.	-7	.	.	2.8µM*	2.1µM*	Sfp gel assay=0.69µM*
COc1ccc(-n2c(=S)[nH]c3cc(C(=O)O)ccc3c2=O)cc1	-3%	11	-4%	-4%	-37%	.
Cc1ccc2[nH]c(=O)c3cc(C(=O)NCc4cccc(Cl)c4)sc3c2c1	?	.	-7%	?	.	.
CCC1CN(C(=O)Nc2cccc3c2CCCC3)c2cc(C)ccc2O1 (stereo not drawn)	-7%	.	-9%	10%	.	.
NC(C(=O)O)c1ccc(O)cc1 (stereo not drawn)	.	.	.	.	4%	.
O=C(O)CCn1c2ccccc2c2nc3ccccc3nc21	.	5	.	.	17%	.
Cc1ccc(C)c(Nc2ncnc3c2cnn3-c2ccc(F)cc2)c1	-21%	.	-11%	2%	.	.
O=C(Cc1ccc(Cl)cc1)NCC(c1cccs1)S(=O)(=O)c1ccccc1 (stereo not drawn)	-12%	.	-1%	3%	.	.
O=C(NNCS(=O)(=O)O)c1ccncc1	.	.	.	.	14%	.
CN1C(C(=O)Nc2ccccn2)=C(O)c2sccc2S1(=O)=O	-9%	0	-8%	-2%	50µM*!	12µM*	Sfp gel assay=i
CC(C)(C)c1ccc(N2C[C@@H](COc3ccc(C(=O)O)cc3)CC2=O)cc1	.	-1	.	.	23%	.
C1=C(c2ccccc2)CCN(c2nc3ccccc3n3cnnc23)C1	-13%	0	?	8%	28µM*	37µM*
Cc1cn2c(=O)cc(COc3cccc(NC(=O)c4ccccc4C)c3)nc2s1	-4%	.	4%	-2%	.	.
Cc1ccc(COc2ccc(-c3nnco3)cc2)cc1	.	3	.	.	5%	.
S=C(Nc1ccccn1)c1ccccn1	-19%	-27	?	-17%	2.8µM*	53µM*
NS(=O)(=O)c1ccc(N/N=C/C=C/c2ccccc2[N+](=O)[O-])cc1	.	-3	.	.	9%	.
CCOC(=O)c1c(N2C(=O)CC(Sc3ccccc3C(=O)O)C2=O)sc2c1CCCC2 (stereo not drawn)	0%	13	?	-6%	3.5µM*	42µM*
CCOC(=O)c1c(NS(=O)(=O)c2cccc(OC)c2)sc2c1CCC2	-25%	16	?	-10%	2.8µM*	26µM*
CNC(=O)/C(=C\c1ccco1)NC(=O)c1ccco1	.	-1	.	.	11%	.
COc1ccccc1CC(Cc1nc2ccccc2[nH]1)c1nc2ccccc2[nH]1 (stereo not drawn)	?	-6	-8%	-10%	5µM*	17µM*
Clc1ccccc1CSc1nc2ccncc2[nH]1	-6%	3	-5%	-5%	56µM*	?	Sfp gel assay=?
O=C(N/N=C/c1ccccn1)c1ccc([N+](=O)[O-])cc1	-12%	-4	?	-8%	-10%	.
SMILES	Tau fluor cs	FBPA coupling cs	Tau fibril ThT	Tau FP inhib	Sfp PPTase inh	Sfp PPTase conf	others
Cc1ccc(-n2c(Cc3cccn3C)nnc2SCC(=O)NCc2ccco2)cc1	4%	-1	-1%	-5%	6.3µM*	?	Sfp gel assay=i
O=C1C2CCC(C2)[C@@H]2CCCCN12 (stereo partly drawn)	-5%[126 µM]	4	-4%[126 µM]	-5%[126 µM]	12%	.
COC(=O)c1[nH]c2ccccc2c1NC(=O)Oc1ccccc1	-14%	-1	?	-2%	11µM*	?
CN1CCCC[C@@H]1CCN1c2ccccc2Sc2ccc(S(C)=O)cc21 (stereo partly drawn)	.	-5	.	.	20µM*!	42µM*	Sfp gel assay=19µM*
Cc1ccc(Cn2c(C(=O)Nc3ccc(Cl)cc3)cc3sccc32)cc1	?	.	-8%	?	.	.
Cc1ccccc1C(=O)Nc1c(C(=O)Nc2cccc(F)c2)oc2ccccc12	-27%	.	1%	?	.	.
COc1ccc(OC)c(Nc2nc(=O)c3cccnc3s2)c1	-2%	-7	?	?	2.8µM*	19µM*
CCOC(=O)/C(C#N)=C1/CCCCCN1C	2%	5	-4%	2%	-1%	.
Oc1ccc(NCc2ccccc2OCc2ccccc2)cc1	10µM*[quencher]	-48*	14µM*	13µM*!	25µM*	11µM*	Sfp gel assay=?
O=C(CC(Nc1ccc(F)cc1)C(=O)O)c1ccccc1 (stereo not drawn)	3%	-3	?	-1%	2.2µM*	15µM*	Sfp gel assay=i
O=C(O)Cc1sc(Nc2ccc(Cl)cc2)nc1-c1cccs1	?	2	?	9%	1.3µM*	59µM*
Cc1ccccc1C(=O)Nc1cccc(-c2nc3cccnc3s2)c1	-28%	.	?	1%	.	.

Screens deposited in PubChem by National Center for Advancing Translational Sciences (NCATS).
